Data: the supplement of paper PMC6411743
± gives the standard deviation of the averaged measurements. Of roughly 5,400 targets only a part is listed; those with the largest changes were picked by preference.

Compound: Nc1nc2c(ncn2[C@@H]2O[C@H](COP(=O)(O)OP(=O)(O)OP(=O)(O)O)[C@@H](O)[C@H]2O)c(=O)[nH]1 [guanosine triphosphate]
Test: NP40-soluble protein abundance relative to vehicle (solubility fold change) (ratio); higher = more soluble protein in presence of GTP
Outline: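 Eight concentrations, 0.1 to 10 mM, were tested on Jurkat crude lysate for 10 min at room temperature and then 3 min at 37 °C, in three independent experiments. The lysate was solubilised with 0.8% NP40 and benzonase, ultracentrifuged, and the supernatant TMT-labelled for LC-MS/MS. Each value is the fold change against the detergent-processed vehicle in its own replicate, from vsn-normalised intensities.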

Sequence of UniProt Q86V88 (Q86V88 whole entry): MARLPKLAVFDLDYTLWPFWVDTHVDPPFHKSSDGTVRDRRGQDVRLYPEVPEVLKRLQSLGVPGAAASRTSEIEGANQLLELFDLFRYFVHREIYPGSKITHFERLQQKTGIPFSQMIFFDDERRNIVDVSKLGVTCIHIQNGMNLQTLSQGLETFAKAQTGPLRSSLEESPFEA
Sequence of UniProt Q6IBS0 (Q6IBS0 whole entry): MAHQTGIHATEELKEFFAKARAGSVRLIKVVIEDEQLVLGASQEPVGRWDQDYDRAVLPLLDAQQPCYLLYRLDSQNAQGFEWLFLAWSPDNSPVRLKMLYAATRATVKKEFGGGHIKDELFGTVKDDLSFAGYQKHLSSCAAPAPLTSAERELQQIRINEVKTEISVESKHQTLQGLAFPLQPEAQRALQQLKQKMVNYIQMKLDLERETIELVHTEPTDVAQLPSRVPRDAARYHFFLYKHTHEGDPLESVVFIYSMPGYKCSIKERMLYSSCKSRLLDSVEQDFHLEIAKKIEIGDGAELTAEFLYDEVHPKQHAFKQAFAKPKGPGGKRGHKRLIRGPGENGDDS
Sequence of UniProt Q15424 (Q15424 whole entry): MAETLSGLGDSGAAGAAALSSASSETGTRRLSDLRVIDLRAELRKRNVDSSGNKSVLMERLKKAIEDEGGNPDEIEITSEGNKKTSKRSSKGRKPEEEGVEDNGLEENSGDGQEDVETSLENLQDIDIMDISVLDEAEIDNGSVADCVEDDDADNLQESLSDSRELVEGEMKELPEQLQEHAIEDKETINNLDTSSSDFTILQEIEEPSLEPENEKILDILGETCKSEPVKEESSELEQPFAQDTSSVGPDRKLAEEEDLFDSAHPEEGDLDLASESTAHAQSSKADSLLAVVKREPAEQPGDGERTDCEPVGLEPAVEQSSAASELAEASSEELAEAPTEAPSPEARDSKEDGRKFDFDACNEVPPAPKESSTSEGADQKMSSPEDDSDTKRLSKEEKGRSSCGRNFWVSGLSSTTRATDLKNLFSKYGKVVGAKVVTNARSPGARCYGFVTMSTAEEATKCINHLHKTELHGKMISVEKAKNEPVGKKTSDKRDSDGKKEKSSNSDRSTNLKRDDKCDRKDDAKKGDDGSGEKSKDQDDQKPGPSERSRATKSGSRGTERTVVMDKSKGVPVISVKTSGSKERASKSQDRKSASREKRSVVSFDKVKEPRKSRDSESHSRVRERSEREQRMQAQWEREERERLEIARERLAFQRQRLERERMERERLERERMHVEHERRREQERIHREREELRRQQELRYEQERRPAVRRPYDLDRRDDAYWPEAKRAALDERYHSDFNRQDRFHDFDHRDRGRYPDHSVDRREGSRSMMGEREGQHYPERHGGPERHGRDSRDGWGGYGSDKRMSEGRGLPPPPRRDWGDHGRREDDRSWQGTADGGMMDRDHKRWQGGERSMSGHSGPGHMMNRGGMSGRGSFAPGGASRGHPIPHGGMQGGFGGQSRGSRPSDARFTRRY
Sequence of UniProt Q10567 (Q10567 whole entry): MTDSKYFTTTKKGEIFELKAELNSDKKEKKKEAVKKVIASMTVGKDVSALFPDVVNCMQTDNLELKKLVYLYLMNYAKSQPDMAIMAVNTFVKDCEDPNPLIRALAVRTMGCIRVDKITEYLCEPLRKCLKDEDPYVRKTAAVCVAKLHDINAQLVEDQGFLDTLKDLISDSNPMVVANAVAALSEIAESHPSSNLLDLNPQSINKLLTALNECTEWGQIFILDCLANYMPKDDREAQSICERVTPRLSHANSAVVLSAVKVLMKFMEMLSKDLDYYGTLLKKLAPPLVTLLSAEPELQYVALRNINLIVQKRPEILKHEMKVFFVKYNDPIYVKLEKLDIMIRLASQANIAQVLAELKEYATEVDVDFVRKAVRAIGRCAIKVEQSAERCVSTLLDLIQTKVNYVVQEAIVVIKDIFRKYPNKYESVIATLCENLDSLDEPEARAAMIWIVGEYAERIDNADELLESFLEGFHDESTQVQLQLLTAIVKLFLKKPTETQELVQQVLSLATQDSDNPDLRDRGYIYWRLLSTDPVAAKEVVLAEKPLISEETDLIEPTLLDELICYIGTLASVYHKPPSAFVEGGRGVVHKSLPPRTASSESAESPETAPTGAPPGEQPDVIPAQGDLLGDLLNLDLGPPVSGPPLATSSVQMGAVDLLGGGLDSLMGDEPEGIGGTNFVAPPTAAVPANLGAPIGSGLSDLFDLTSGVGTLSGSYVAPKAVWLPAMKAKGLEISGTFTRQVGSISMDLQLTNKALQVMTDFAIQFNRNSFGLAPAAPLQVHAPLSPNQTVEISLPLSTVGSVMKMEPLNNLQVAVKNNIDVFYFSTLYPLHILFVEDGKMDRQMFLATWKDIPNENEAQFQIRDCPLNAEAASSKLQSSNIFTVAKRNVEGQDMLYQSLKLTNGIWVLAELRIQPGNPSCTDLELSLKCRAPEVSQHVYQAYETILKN
Sequence of UniProt Q8TBE9 (Q8TBE9 whole entry): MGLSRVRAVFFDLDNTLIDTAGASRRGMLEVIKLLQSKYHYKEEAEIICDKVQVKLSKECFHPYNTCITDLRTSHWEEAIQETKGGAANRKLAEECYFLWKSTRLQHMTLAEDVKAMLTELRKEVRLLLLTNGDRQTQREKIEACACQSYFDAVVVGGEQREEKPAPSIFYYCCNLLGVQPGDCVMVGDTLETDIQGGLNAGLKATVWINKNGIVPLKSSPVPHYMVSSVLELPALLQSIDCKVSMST
Sequence of UniProt Q86U90 (Q86U90 whole entry): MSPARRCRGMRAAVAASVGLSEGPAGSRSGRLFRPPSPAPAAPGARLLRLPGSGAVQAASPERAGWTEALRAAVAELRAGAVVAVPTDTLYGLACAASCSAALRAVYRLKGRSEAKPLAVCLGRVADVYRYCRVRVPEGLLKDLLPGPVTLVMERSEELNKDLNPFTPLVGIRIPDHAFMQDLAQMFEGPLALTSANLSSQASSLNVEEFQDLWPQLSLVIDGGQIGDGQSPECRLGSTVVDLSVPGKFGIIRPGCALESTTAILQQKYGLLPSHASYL
Sequence of UniProt Q49A26 (Q49A26 whole entry): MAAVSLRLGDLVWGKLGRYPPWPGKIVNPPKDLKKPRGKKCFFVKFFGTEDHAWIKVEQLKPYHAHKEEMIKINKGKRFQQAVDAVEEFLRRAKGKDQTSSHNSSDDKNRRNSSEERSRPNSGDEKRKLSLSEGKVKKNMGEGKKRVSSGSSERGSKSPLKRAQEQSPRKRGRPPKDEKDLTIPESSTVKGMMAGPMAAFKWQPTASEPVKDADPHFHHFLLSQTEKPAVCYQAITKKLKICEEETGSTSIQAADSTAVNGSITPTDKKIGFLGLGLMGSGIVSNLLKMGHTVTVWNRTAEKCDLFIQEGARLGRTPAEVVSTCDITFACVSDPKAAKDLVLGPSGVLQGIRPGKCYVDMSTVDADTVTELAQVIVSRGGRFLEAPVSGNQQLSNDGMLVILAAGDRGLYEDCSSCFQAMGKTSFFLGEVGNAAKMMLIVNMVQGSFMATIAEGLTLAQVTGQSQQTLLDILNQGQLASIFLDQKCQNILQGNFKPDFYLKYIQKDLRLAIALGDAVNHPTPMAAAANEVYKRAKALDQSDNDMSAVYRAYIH
Sequence of UniProt Q13200 (Q13200 whole entry): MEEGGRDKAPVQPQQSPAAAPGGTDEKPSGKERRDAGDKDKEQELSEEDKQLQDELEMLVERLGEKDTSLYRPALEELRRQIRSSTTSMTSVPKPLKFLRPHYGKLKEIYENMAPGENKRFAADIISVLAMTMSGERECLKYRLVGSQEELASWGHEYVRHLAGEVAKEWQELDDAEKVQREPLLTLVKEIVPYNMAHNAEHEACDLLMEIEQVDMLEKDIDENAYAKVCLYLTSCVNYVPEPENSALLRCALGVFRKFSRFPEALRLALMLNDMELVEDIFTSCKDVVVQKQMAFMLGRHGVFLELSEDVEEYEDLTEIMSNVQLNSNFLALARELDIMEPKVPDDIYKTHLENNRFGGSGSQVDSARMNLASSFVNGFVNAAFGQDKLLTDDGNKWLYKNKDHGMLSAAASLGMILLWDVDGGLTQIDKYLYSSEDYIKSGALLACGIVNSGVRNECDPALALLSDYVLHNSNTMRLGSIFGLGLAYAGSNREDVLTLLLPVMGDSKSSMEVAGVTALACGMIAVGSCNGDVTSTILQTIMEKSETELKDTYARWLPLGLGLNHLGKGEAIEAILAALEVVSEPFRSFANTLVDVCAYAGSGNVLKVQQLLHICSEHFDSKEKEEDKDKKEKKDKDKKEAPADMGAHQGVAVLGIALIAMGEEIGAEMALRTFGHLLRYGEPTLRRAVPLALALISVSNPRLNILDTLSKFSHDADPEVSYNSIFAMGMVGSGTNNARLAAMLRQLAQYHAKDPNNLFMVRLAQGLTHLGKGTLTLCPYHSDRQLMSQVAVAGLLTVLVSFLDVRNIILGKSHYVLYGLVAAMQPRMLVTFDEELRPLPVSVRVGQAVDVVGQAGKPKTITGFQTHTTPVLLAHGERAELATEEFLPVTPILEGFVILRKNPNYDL
Sequence of UniProt Q13573 (Q13573 whole entry): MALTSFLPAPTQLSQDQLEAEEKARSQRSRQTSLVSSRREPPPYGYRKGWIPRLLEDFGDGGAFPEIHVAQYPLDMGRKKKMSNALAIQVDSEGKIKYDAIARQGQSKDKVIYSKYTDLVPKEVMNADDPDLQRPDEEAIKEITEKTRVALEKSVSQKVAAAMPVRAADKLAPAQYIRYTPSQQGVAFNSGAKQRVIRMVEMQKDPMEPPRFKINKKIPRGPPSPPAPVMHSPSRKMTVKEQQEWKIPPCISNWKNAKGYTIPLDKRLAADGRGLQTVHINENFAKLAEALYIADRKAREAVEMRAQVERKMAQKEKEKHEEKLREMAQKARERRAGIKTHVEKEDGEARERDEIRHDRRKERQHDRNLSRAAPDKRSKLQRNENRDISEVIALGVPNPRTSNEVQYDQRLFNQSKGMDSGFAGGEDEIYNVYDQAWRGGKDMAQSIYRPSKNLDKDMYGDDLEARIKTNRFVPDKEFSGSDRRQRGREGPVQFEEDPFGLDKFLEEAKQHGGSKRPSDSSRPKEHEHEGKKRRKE

Target	NP40-soluble protein abundance (concentration: 0.1mM)	NP40-soluble protein abundance (concentration: 0.5mM)	NP40-soluble protein abundance (concentration: 1mM)	NP40-soluble protein abundance (concentration: 2mM)	NP40-soluble protein abundance (concentration: 4mM)	NP40-soluble protein abundance (concentration: 6mM)	NP40-soluble protein abundance (concentration: 8mM)	NP40-soluble protein abundance (concentration: 10mM)
LDB1 (UniProt Q86U70)	1.066 ± 0.0088	1.04 ± 0.05	1 ± 0.056	0.989 ± 0.024	0.938 ± 0.043	0.951 ± 0.021	0.968 ± 0.047	0.931 ± 0.036
NANP (UniProt Q8TBE9)	1.07 ± 0.15	0.981 ± 0.11	0.954 ± 0.14	0.982 ± 0.16	0.904 ± 0.12	0.877 ± 0.14	0.891 ± 0.2	0.861 ± 0.15
RDH11 (UniProt Q8TC12)	1 ± 0.014	0.985 ± 0.024	0.911 ± 0.034	0.895 ± 0.051	0.867 ± 0.048	0.88 ± 0.015	0.824 ± 0.084	0.782 ± 0.082
UniProt P84090	1.06 ± 0.1	1.02 ± 0.06	1.26 ± 0.18	1.34 ± 0.11	1.42 ± 0.16	1.54 ± 0.1	1.65 ± 0.14	1.95 ± 0.38
YRDC (UniProt Q86U90)	0.989 ± 0.041	0.952 ± 0.022	0.949 ± 0.027	0.943 ± 0.015	0.946 ± 0.041	0.899 ± 0.026	0.871 ± 0.07	0.916 ± 0.055
RABGGTA (UniProt Q92696)	1.04 ± 0.026	1.04 ± 0.075	0.896 ± 0.022	0.916 ± 0.068	0.91 ± 0.037	0.889 ± 0.032	0.847 ± 0.037	0.849 ± 0.07
SNW1 (UniProt Q13573)	0.96 ± 0.049	0.94 ± 0.064	0.97 ± 0.028	0.94 ± 0.071	0.942 ± 0.063	0.959 ± 0.041	1.01 ± 0.046	1.03 ± 0.051
PSMD2 (UniProt Q13200)	1.03 ± 0.077	1.1 ± 0.11	1.01 ± 0.13	1.08 ± 0.19	1.06 ± 0.17	1.08 ± 0.2	1.04 ± 0.16	1 ± 0.15
EDC4 (UniProt Q6P2E9)	0.984 ± 0.029	1 ± 0.037	1.01 ± 0.045	1.01 ± 0.029	1.01 ± 0.039	1.02 ± 0.032	1.02 ± 0.057	1.04 ± 0.046
ALDH16A1 (UniProt Q8IZ83)	1.11 ± 0.033	1.1 ± 0.076	1.13 ± 0.13	1.15 ± 0.12	1.16 ± 0.17	1.15 ± 0.15	1.16 ± 0.16	1.11 ± 0.15
UniProt Q15424|Q15424-3|Q15424-4	0.958 ± 0.048	0.938 ± 0.052	1.04 ± 0.039	1.09 ± 0.081	1.19 ± 0.066	1.25 ± 0.041	1.38 ± 0.083	1.44 ± 0.083
UniProt Q7KZN9|Q7KZN9-2	1.07 ± 0.024	1.05 ± 0.11	0.98 ± 0.035	0.961 ± 0.022	0.939 ± 0.052	0.924 ± 0.037	0.907 ± 0.029	0.931 ± 0.042
UniProt Q10567|Q10567-2|Q10567-3	0.918 ± 0.056	0.927 ± 0.032	0.956 ± 0.054	0.943 ± 0.044	0.954 ± 0.04	0.919 ± 0.051	0.921 ± 0.05	0.924 ± 0.054
EIF3A (UniProt Q14152)	1.05 ± 0.031	1.08 ± 0.018	1.09 ± 0.062	1.18 ± 0.12	1.38 ± 0.23	1.53 ± 0.28	1.74 ± 0.34	1.94 ± 0.38
UniProt Q8N5G2	1.07 ± 0.1	1.03 ± 0.089	1.12 ± 0.15	1.3 ± 0.057	1.26 ± 0.24	1.16 ± 0.17	1.24 ± 0.21	1.43 ± 0.25
ZC3H13 (UniProt Q5T200)	1.01 ± 0.055	1.02 ± 0.063	1.07 ± 0.054	1.08 ± 0.063	1.12 ± 0.059	1.12 ± 0.055	1.24 ± 0.099	1.18 ± 0.1
TWF2 (UniProt Q6IBS0)	1.02 ± 0.035	1.09 ± 0.049	1.02 ± 0.017	1.02 ± 0.055	1.03 ± 0.08	1.01 ± 0.013	0.95 ± 0.032	0.951 ± 0.012
DDX1 (UniProt Q92499)	1.02 ± 0.024	1.02 ± 0.066	0.941 ± 0.027	0.971 ± 0.072	0.997 ± 0.059	0.993 ± 0.063	0.971 ± 0.013	0.961 ± 0.038
BOLA3 (UniProt Q53S33)	0.893 ± 0.02	0.843 ± 0.047	0.962 ± 0.065	0.982 ± 0.03	0.953 ± 0.022	0.966 ± 0.061	0.925 ± 0.09	1.01 ± 0.042
UniProt Q49A26|Q49A26-3|Q49A26-4	1.044 ± 0.0023	1.06 ± 0.036	1.15 ± 0.03	1.27 ± 0.028	1.52 ± 0.16	1.72 ± 0.026	1.97 ± 0.078	2.27 ± 0.094
NOTCH2 (UniProt Q04721)	0.991 ± 0.023	1.03 ± 0.042	1.086 ± 0.0064	1.12 ± 0.069	0.967 ± 0.22	1.08 ± 0.23	1.08 ± 0.028	1.06 ± 0.08
NFXL1 (UniProt Q6ZNB6)	1.04 ± 0.079	1.09 ± 0.1	1.05 ± 0.091	1.11 ± 0.067	1.13 ± 0.12	1.16 ± 0.13	1.12 ± 0.12	1.15 ± 0.11
UniProt P80217|P80217-2	0.97 ± 0.043	1.01 ± 0.063	0.926 ± 0.044	0.902 ± 0.076	0.877 ± 0.059	0.911 ± 0.067	0.934 ± 0.052	0.938 ± 0.051
UniProt Q8IW45|Q8IW45-2	1.01 ± 0.071	0.978 ± 0.074	0.985 ± 0.038	0.945 ± 0.021	0.969 ± 0.013	0.915 ± 0.045	0.954 ± 0.077	0.91 ± 0.035
UniProt Q86V88|Q86V88-2	0.975 ± 0.052	0.901 ± 0.079	0.953 ± 0.11	0.872 ± 0.064	0.869 ± 0.048	0.839 ± 0.089	0.858 ± 0.058	0.88 ± 0.078
UniProt Q6UXH1|Q6UXH1-4|Q6UXH1-5|Q6UXH1-6	0.968 ± 0.018	0.941 ± 0.046	1.03 ± 0.09	0.959 ± 0.093	0.935 ± 0.096	0.959 ± 0.12	0.95 ± 0.061	0.956 ± 0.088
UniProt Q13085|A0A087X126	1.09 ± 0.08	1.09 ± 0.11	1.03 ± 0.088	1.07 ± 0.14	1.05 ± 0.11	1.04 ± 0.097	0.975 ± 0.072	0.956 ± 0.056
GALNT2 (UniProt Q10471)	1.02 ± 0.025	0.97 ± 0.021	0.9568 ± 0.0034	0.917 ± 0.014	0.928 ± 0.022	0.901 ± 0.012	0.927 ± 0.046	0.861 ± 0.052
UniProt Q8N2K0|Q8N2K0-2	1.09 ± 0.011	1.04 ± 0.051	1.01 ± 0.017	1.017 ± 0.0025	1.03 ± 0.015	1.01 ± 0.023	0.997 ± 0.031	0.976 ± 0.034
